Data on 97 compounds can be found in PubChem BioAssay AID1839 (Johns Hopkins Ion Channel Center, 2009).

In all, about 2,400 compounds went through this assay and about 220 (9.2%) were called active.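 The calls were made as follows: active = signal change above the mean of dofetilide-free buffer controls plus 3 SD, so a positive margin; inactive = the rest.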 Only a selection was taken, and actives are over-represented in it overall.

This assay can be described thus: thallium signal changes without hERG – cell-based, CHO-K1 parental line, FluxOR thallium flux, counter-screen for hERG block protection project, confirmation (AID 1839).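 Also: compounds applied alone with no dofetilide to cells lacking hERG.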 The note with it: CHO-K1 parental cells, FluxOR thallium flux fluorescence; at 10 µM.
Turning to `CCOc1ccc(C(=O)N(CN2CCCC2=O)c2ccc(C)cc2)cc1`, the signal change vs control minus 3*SD hit threshold (margin above threshold, higher = more increase) was 7.5% (active).
Then `O=C(COc1ccccc1Cl)NC(=S)Nc1ccccc1N1CCCC1`, with -25.7% (inactive); and `Cc1cccc(NC(=S)c2nc3ccccc3s2)c1`, with -28.6% (inactive).
Then `COc1ccc(NC(=S)Nc2ccccn2)cc1`, with -35.9% (inactive); and `CCn1c(=S)[nH]c2sc3c(c2c1=O)CCCCC3`, with 37.1% (active); and `S=c1nc(-c2ccccc2)c(-c2ccccc2)n[nH]1`, with -37% (inactive).
Take `COc1cc(CNn2nnnc2N)ccc1OCC(=O)NC(C)(C)C`: the signal change vs control minus 3*SD hit threshold (margin above threshold, higher = more increase) is -34.7% (inactive).
As to `O=C(O)c1ccc2c(c1)C(=O)N(c1cc([N+](=O)[O-])ccn1)C2=O`, the signal change vs control minus 3*SD hit threshold (margin above threshold, higher = more increase) is -24.2% (inactive).
Then `CCOC(=S)NC(=O)c1sc2ccccc2c1Cl`, with 3% (active).
On to `O=c1c(O)c(-c2ccc3c(c2)OCO3)oc2ccccc12`, for which the signal change vs control minus 3*SD hit threshold (margin above threshold, higher = more increase) is -10.8% (inactive).
The figure for `CCOP(=O)(OCC)C(NC(=O)c1ccc(OC)c(OC)c1)c1ccccc1` (configuration not stated) is -21.4% (inactive).
Then `CCCCCOCC1CC(C/C(C)=N/Nc2nc(-c3ccccc3)cs2)C(=O)O1` (configuration not stated), with -31.7% (inactive); and `CCc1ccc(/C=C/C(=O)c2cc(Br)ccc(=O)c2O)cc1`, with -23.5% (inactive); and `CN(C(=O)c1ccc(Cl)c(S(=O)(=O)N2CCOCC2)c1)c1ccccc1C(=O)O`, with -13.3% (inactive).
Consider `CCC1CCc2c(sc(NC(=O)C3CC=CCC3C(=O)O)c2C#N)C1` (configuration not stated), for which the signal change vs control minus 3*SD hit threshold (margin above threshold, higher = more increase) is -5.5% (inactive).
Then `O=C(NC(=S)Nc1nc(-c2ccccc2)cs1)c1cncc(Br)c1`, with -17.9% (inactive); and `O=C(N/N=C/c1ccc(Sc2ccccn2)o1)c1cc2ccccc2cc1O`, with -17.7% (inactive); and `NC(=O)[C@@H]1CCCN1Cc1nc(Cc2ccccc2Cl)no1`, with -33.1% (inactive).
Then `O=C(O)COc1ccccc1/C=C1\SC(=S)N(NC(=O)c2ccccc2O)C1=O`, with -20.5% (inactive); and `S=C(N/N=C/c1ccccc1Cl)Nc1cccc(Cl)c1Cl`, with -4.6% (inactive); and `C=CCn1c(=S)[nH]c2scc(-c3cccs3)c2c1=O`, with 37.4% (active).
Then `O=C1c2ccccc2NC(c2ccc(Br)s2)N1O` (configuration not stated), with 15.6% (active); and `O=c1c(O)c(-c2cccs2)oc2ccc(Cl)cc12`, with 64.2% (active).
With `Cc1ccc(C(C)NC(=O)C2CCCC2)cc1C` (configuration not stated), the signal change vs control minus 3*SD hit threshold (margin above threshold, higher = more increase) is 0.7% (active).
In the case of `CCCn1c(=S)[nH]c2sc3c(c2c1=O)CCCC3`, the signal change vs control minus 3*SD hit threshold (margin above threshold, higher = more increase) was 32.1% (active).
As to `COc1cc(OC)cc(C(=O)NC(=S)N(Cc2ccccc2)C(C)C)c1`, the signal change vs control minus 3*SD hit threshold (margin above threshold, higher = more increase) is -1.3% (inactive).
Turning to `N#Cc1ccc(-c2nc3cc(Cl)ccc3c(=O)n2O)cc1`, the signal change vs control minus 3*SD hit threshold (margin above threshold, higher = more increase) is -29.9% (inactive).
The figure for `NC(=O)C1CCN(C(=O)c2cc3c(s2)CCCC3)CC1` is -20.8% (inactive); for `Cc1[nH]c(-c2ccccn2)nc(=S)c1Cl` it is 18.1% (active).
Take `C[n+]1ccccc1COc1ccc(C(C)(C)C)cc1`: the signal change vs control minus 3*SD hit threshold (margin above threshold, higher = more increase) was -20.4% (inactive).
Take `CC1CCc2sc(-c3n[nH]c(=S)o3)cc2C1` (configuration not stated): the signal change vs control minus 3*SD hit threshold (margin above threshold, higher = more increase) was -19.1% (inactive).
Then `O=C(Nc1cccnc1)c1ccc(COc2cc(Cl)ccc2Cl)o1`, with -33.5% (inactive).
Then `COc1ccc(-c2cc(C(=O)N3CCCC3)no2)cc1OC`, with -5.8% (inactive); and `C=CCN(CC=C)C(=S)NC(=O)Cc1cccc2ccccc12`, with -17.1% (inactive); and `COc1cc(OC)cc(C(=O)NNC(=O)C(=O)Nc2cc(OC)c(Cl)cc2OC)c1`, with 23.8% (active).
The figure for `CC(C)Oc1c(Cl)cc(CNC(C)(C)CO)cc1Cl` is -26.9% (inactive); for `Cc1nn(-c2cccc(C(F)(F)F)c2)c(Cl)c1/C=N/Nc1cccc(C(=O)O)c1` it is -28.4% (inactive); for `Cc1ccc(Cc2c[nH]c(=S)s2)cc1` it is -4.6% (inactive).
Turning to `COc1ccc(OC)c(NC(=S)NC(=O)c2ccc(Br)o2)c1`, the signal change vs control minus 3*SD hit threshold (margin above threshold, higher = more increase) was -21.4% (inactive).
Then `Cc1ccc(C(=O)n2c(-c3ccccc3)cnc2SCC(=O)Nc2ccc(C)cc2C)cc1`, with -8.7% (inactive).
Then `Cc1ccsc1CN(C(=O)c1ccc([N+](=O)[O-])cc1)C1CCS(=O)(=O)C1` (configuration not stated), with -32.2% (inactive).
The figure for `Cc1ccccc1OC(=O)n1c(=S)oc2cc(Cl)ccc21` is -25.4% (inactive); for `Cc1c(OC(C)C(=O)NCCN2CCOCC2)ccc2c3c(c(=O)oc12)CCC3` (configuration not stated) it is -28.3% (inactive); for `O=c1c2ccccc2[nH]c(=S)n1CCC1=CCCCC1` it is 3% (active).
For `CCOc1ccc(S(=O)(=O)Nc2nc3ccccc3nc2-n2ccc(=NC(=O)c3cccs3)cc2)cc1`, the signal change vs control minus 3*SD hit threshold (margin above threshold, higher = more increase) is -31.9% (inactive).
The figure for `Cc1cc(=S)nc(-c2ccccn2)[nH]1` is -18.7% (inactive).
Then `O=C(c1c(O)c2ccccc2oc1=O)C1CCCCC1`, with -22% (inactive); and `COc1cccc(C(=O)/C=C/Nc2ccc(S(=O)(=O)Nc3cnc4ccccc4n3)cc2)c1`, with -33.7% (inactive); and `CCCCSc1nnc(CCC)n1N`, with -30.7% (inactive).
For `COc1ccccc1C(=O)NNC(=O)C(=O)NC1CCCCC1`, the signal change vs control minus 3*SD hit threshold (margin above threshold, higher = more increase) was 14.6% (active).
Then `Cc1cc(-c2csc3nc[nH]c(=S)c23)cc(C)c1C`, with -3.4% (inactive); and `CC1=NN(C(=O)c2ccc(Cl)cc2)C(O)(c2ccccc2)C1` (configuration not stated), with -21.7% (inactive).
With `O=c1c2cccnc2[nH]c(=S)n1CCC1=CCCCC1`, the signal change vs control minus 3*SD hit threshold (margin above threshold, higher = more increase) is 14.4% (active).
The figure for `Cc1ccc(/C=N/NC(=O)c2cc(-c3ccncc3)nc3ccccc23)o1` is -58.7% (inactive).
As for `O=C(NN=C1c2ccccc2-c2ccccc21)c1ccccc1`, the signal change vs control minus 3*SD hit threshold (margin above threshold, higher = more increase) is -27.5% (inactive).
The figure for `Cc1ccc(-c2onc3ccc(Cl)cc23)cc1` is -25.3% (inactive).
On to `COC(=O)c1c(NS(=O)(=O)Cc2ccccc2)sc2c1CCCC2`, for which the signal change vs control minus 3*SD hit threshold (margin above threshold, higher = more increase) was -1.7% (inactive).
The figure for `CCCOc1ccc(OC(=O)c2ccc(Br)o2)cc1` is -5.2% (inactive); for `Fc1cccc2sc(Nc3nnc(-c4ccccc4)o3)nc12` it is 39.2% (active); for `O=C(NC(=S)Nc1nc2c(s1)CSc1ccccc1-2)c1ccccc1` it is -20.9% (inactive).
Turning to `Cc1cccc(/C=N/n2c(COc3ccccc3)n[nH]c2=S)c1`, the signal change vs control minus 3*SD hit threshold (margin above threshold, higher = more increase) was -23.1% (inactive).
On to `O=C1OCCC1Sc1nc2ccccc2c(=O)n1Cc1ccc(F)cc1` (configuration not stated), for which the signal change vs control minus 3*SD hit threshold (margin above threshold, higher = more increase) is -13.7% (inactive).
With `O=c1cc(-c2c(F)c(F)c(F)c(F)c2F)oc2ccccc12`, the signal change vs control minus 3*SD hit threshold (margin above threshold, higher = more increase) is -13.6% (inactive).
Then `CCCN(CCC)C(=S)NC(=O)c1ccc(Cl)cc1Cl`, with 27% (active); and `O=C1NC(=S)S/C1=C\c1ccc2ccccc2c1`, with 30.2% (active).
Then `O=C(NC(=S)N1CCc2ccccc21)c1ccco1`, with -18.3% (inactive).
Then `CCCn1c(SC(C)C(=O)N2CCOCC2)nc2ccc(Br)cc2c1=O` (configuration not stated), with -28.1% (inactive); and `Cc1ccccc1NC(=O)C(=O)NNC(=O)COc1ccc2ccccc2c1`, with -2.5% (inactive).
As to `CCCN(Cc1ccccc1)C(=S)NC(=O)c1ccccc1[N+](=O)[O-]`, the signal change vs control minus 3*SD hit threshold (margin above threshold, higher = more increase) is 24.3% (active).
The figure for `COc1ccc(CCNC(=O)c2cc3ccccc3oc2=O)cc1` is -38.8% (inactive); for `COc1ccc(/C=N/NC(=O)C(=O)N2CCCC2)cc1` it is -11.5% (inactive); for `COc1ccc2nc(/N=C/c3c(C)[nH]n(-c4ccc(C)cc4C)c3=O)sc2c1` it is 22.3% (active).
The figure for `O=C(NC(=S)Nc1ccccc1)c1ccc(Br)o1` is -17.9% (inactive).
For the compound `COc1cc(Br)cc(C=Nc2cccc(C(F)(F)F)c2)c1O`, the signal change vs control minus 3*SD hit threshold (margin above threshold, higher = more increase) is -8.3% (inactive).
The figure for `Nc1nonc1-n1nnc(C(=O)N/N=C/c2ccccn2)c1-c1ccccc1` is -22.7% (inactive); for `O=C(COc1ccc2ccccc2c1)NNC(=O)C(=O)Nc1ccccc1` it is 15.8% (active); for `Cc1ccc(SCc2ccc(C(=O)N3CCCC3)cc2)cc1` it is -17% (inactive).
Then `CCOC(=O)C1CCCCN1Cc1ccc(F)cc1` (configuration not stated), with -18.3% (inactive); and `COc1ccc(C(=O)CC(=O)C(=O)Nc2ccccc2Cl)cc1`, with 10.1% (active); and `O=c1[nH]c(SCc2cccc(Cl)c2)nc2ccccc12`, with -29.3% (inactive).
For `Cc1ccccc1NC1=C/C(=N\S(=O)(=O)c2ccc(C(=O)O)cc2)c2ccccc2C1=O`, the signal change vs control minus 3*SD hit threshold (margin above threshold, higher = more increase) is -22% (inactive).
For the compound `CCc1ccc(C(C)NC(=O)C2CCCC2)cc1` (configuration not stated), the signal change vs control minus 3*SD hit threshold (margin above threshold, higher = more increase) is -18.1% (inactive).
In the case of `CCCOc1ccc(C(=O)NNC(=S)NC(=O)c2ccccc2)cc1`, the signal change vs control minus 3*SD hit threshold (margin above threshold, higher = more increase) was -44.9% (inactive).
The figure for `COC(=O)c1sc(NC(=S)NC(=O)c2ccccc2C)nc1C` is -2.6% (inactive).
Turning to `O=C(NC(=S)NCCc1ccc(Cl)cc1)c1ccco1`, the signal change vs control minus 3*SD hit threshold (margin above threshold, higher = more increase) is -21.7% (inactive).
With `O=C(NCC(c1cccs1)N1CCOCC1)c1cc(S(=O)(=O)N2CCOCC2)ccc1F` (configuration not stated), the signal change vs control minus 3*SD hit threshold (margin above threshold, higher = more increase) was -28.4% (inactive).
Then `CC1(C)CC(NC(=O)c2ccc(Cl)cc2Cl)CC(C)(C)N1`, with -35.9% (inactive); and `O=c1c2cc(Cl)ccc2[nH]c(=S)n1Cc1cccs1`, with -21.6% (inactive).
The figure for `CCc1ccc(NC(=O)C(=O)NNC(=O)c2ccc(OC)cc2)cc1` is 21.6% (active); for `COc1ccc(OC)c(NC(=O)COC(=O)c2ccc(-n3cnnn3)cc2)c1` it is -34.5% (inactive); for `CCOc1ccc(NC(=S)NC(=O)c2ccco2)cc1` it is -15.7% (inactive).
For `CN(C)S(=O)(=O)c1cc(NC2CC(=O)N(c3ccc(F)cc3)C2=O)ccc1Cl` (configuration not stated), the signal change vs control minus 3*SD hit threshold (margin above threshold, higher = more increase) is -30.5% (inactive).
Then `Cc1ccc(NC(=S)NC(=O)c2sc3ccccc3c2Cl)c(C(=O)O)c1`, with -25.3% (inactive); and `C=CCn1c2ccccc2c(=O)c2cc(C#Cc3ccsc3)ccc21`, with -24.5% (inactive).
Then `CC(C)C(=O)Nc1ccc(NC(=O)CCc2ccccc2)cn1`, with -33.7% (inactive); and `O=[N+]([O-])c1cccnc1Sc1n[nH]c(-c2ccc(Cl)cc2)n1`, with -19.6% (inactive).
Then `CCNC(=S)N/N=C1\C(=O)c2cccc3cccc1c23`, with -16.8% (inactive).
